The list is not random: actives were taken first. Their share in the collection is about 3%.
PPC-1+TRAIL kill: PPC-1 cancer cell killing with TRAIL present; PPC-1 cells + TRAIL, ATPLite viability luminescence; cell killing (% activity), % at 4 µM or 5 µM; actives 0.41% (n = 220,000); AID 1443;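 active = cell killing above 50% in the first pass at 4 µM, then a duplicate retest at 5 µM averaging 50% or more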
SENP7 block: SENP7 protease inhibition | Q9BQF6 | recombinant SENP7, Z-RLRGG-aminoluciferin luminescence, 40 min | inhibition, % at 5 µM | actives 1.5% (n = 330,000) | AID 434973;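 active = inhibition above about 50% at the single test dose, limit read from the data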
SENP8 block-1: blocks human SENP8 cleavage of Nedd8 substrate | Q96LD8 | actives 0.64% (n = 360,000) | recombinant SENP8, Nedd8 substrate fluorescence | inhibition, % at 20 µM; in the data active = inhibition mostly above about 40%, no sharp cut-off; inactive = mostly below about 27%
Target sequence (Q96LD8 whole entry, looked up): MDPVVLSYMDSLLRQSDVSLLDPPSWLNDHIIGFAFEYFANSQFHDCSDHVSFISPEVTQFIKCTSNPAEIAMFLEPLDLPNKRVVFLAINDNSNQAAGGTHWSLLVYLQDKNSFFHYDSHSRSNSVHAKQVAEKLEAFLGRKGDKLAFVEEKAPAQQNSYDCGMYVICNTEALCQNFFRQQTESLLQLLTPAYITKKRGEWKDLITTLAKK
SENP6 inh: inhibitors of human SENP6 protease | Recombinant SENP6 catalytic domain, aminoluciferin luminescence | inhibition, % at 10 µM | actives 1.8% (n = 330,000) | AID 2599;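 active = inhibition above about 50% at the single tested dose, limit read from the data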
Target sequence (Q9GZR1 628-1112 limits assumed): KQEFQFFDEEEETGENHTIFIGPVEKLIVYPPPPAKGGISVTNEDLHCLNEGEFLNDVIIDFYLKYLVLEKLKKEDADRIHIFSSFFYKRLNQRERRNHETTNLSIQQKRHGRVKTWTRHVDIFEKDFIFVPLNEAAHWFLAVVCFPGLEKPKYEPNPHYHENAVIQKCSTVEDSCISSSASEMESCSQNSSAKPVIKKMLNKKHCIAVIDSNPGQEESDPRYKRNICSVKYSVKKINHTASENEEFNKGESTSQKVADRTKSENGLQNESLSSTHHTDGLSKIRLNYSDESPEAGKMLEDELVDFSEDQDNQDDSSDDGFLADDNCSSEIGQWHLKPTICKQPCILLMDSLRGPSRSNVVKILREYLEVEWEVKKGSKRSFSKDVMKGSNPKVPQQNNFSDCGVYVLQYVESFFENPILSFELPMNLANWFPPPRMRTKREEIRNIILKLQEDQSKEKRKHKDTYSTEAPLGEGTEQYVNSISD
C8 TRAIL sens: caspase-8 TRAIL sensitization; AID 624354; NB7+C8 cells + TRAIL, ATPlite viability luminescence; inhibition (viability loss, TRAIL sensitization), % at 10 µM; actives 1% (n = 360,000);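 active = compounds causing at least 50% loss of cell viability in the single-dose screen, relative to plate controls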
SENP8 block-2: blocks the human protease SENP8; purified SENP8, Z-RLRGG-aminoluciferin cleavage, luminescence; inhibition, % at 10 µM; actives 1.2% (n = 330,000); in the data active = inhibition above about 50%
Large screens that a line does not name were inactive.

Cc1cc(C)cc(C(=O)O/N=C(\N)c2ccc(Br)cc2)c1	C8 TRAIL sens 90
C#CCN(C[C@@H]1[C@@H](OC(=O)NCc2ccccc2F)[C@@H](OC(=O)NCc2ccccc2F)Cn2c(=O)ccc(=O)n21)S(=O)(=O)c1ccc(C)cc1	C8 TRAIL sens 81.4 (no result: PPC-1+TRAIL kill, SENP7 block, SENP6 inh, SENP8 block-2)
Nc1ccc(-c2nc3ccc(C(=O)O)cc3s2)cc1	C8 TRAIL sens 70 (no result: SENP7 block, SENP6 inh, SENP8 block-2)
O=C(Cn1ncc(Cl)c(Cl)c1=O)NC1CCCCC1	C8 TRAIL sens 96 (no result: PPC-1+TRAIL kill)
CC(Sc1nnc(-c2ccc(OC(F)F)cc2)n1N)C(=O)NCC1CCCO1 (configuration not stated)	none (no result: PPC-1+TRAIL kill)
COc1ccc(NC(=S)N(CCCN2CCCC2)Cc2cccs2)cc1	none
CCc1c(C)c(C#N)c2nc3ccccc3n2c1Cl	PPC-1+TRAIL kill 60 (no result: SENP7 block, SENP8 block-1, SENP6 inh, C8 TRAIL sens, SENP8 block-2)
CN1OC[C@@H]2CN[C@H](c3ccc(-c4cc5ccccc5o4)cc3)C[C@@H]21	C8 TRAIL sens 86 (no result: PPC-1+TRAIL kill, SENP7 block, SENP6 inh, SENP8 block-2)
CCOC(=O)N1CCN(C(=O)Nc2ccc(NC(=O)N3CCN(C(=O)OCC)CC3)cc2)CC1	none (no result: PPC-1+TRAIL kill)
COc1ccc2nc(C)cc(SCC(=O)N/N=C/c3ccccc3)c2c1	none
CN(C)c1ccc(N=Nc2ccccc2C(=O)OCC(=O)NCC2CCCCC2)cc1	SENP8 block-1 49.6
O=C(NC1CCCC1)C1CCN(C(=O)c2cccc(Cl)c2)CC1	none (no result: PPC-1+TRAIL kill)
O=C(COC(=O)c1ccc2c(c1)C(=O)N(c1cccc3ncccc13)C2=O)c1ccc(Cl)cc1	none
CC(=O)Nc1ccc(S(=O)(=O)NC2=C(N3CCN(Cc4ccccc4)CC3)C(=O)c3ccccc3C2=O)cc1	none (no result: SENP7 block, SENP6 inh, SENP8 block-2)
Cc1ccccc1C(=O)Nc1nnc(-c2ccco2)s1	SENP7 block 73, SENP6 inh 54
Cn1c(=NC(=O)c2ccccc2[N+](=O)[O-])sc2cc(S(C)(=O)=O)ccc21	SENP7 block 57.4
CC(C)C1Cc2[nH][nH]c(=O)c2C(C2CC2)O1 (configuration not stated)	none (no result: PPC-1+TRAIL kill, SENP7 block, SENP6 inh, SENP8 block-2)
CCN(CC)S(=O)(=O)c1ccc(N=Nc2cc(C)cc(Br)c2O)cc1	none (no result: PPC-1+TRAIL kill)
Cc1nc(NNC(=O)c2ccc([N+](=O)[O-])cc2)cc(-c2ccccc2)n1	none
CCC(C(=O)O/N=C(\N)c1ccc(C)cc1)c1ccccc1 (configuration not stated)	C8 TRAIL sens 72.1
CCCCn1nnnc1C(c1ccccc1)N1CCN(c2cc(C)ccc2C)CC1 (configuration not stated)	none (no result: PPC-1+TRAIL kill, SENP7 block, SENP6 inh, SENP8 block-2)
Cc1cc(NCCCn2ccnc2)n2ncc(-c3ccc(Cl)cc3)c2n1	C8 TRAIL sens 53.8
CCOC(=O)C1(C)CCCN(C(=O)c2cc(C#N)cs2)C1 (configuration not stated)	none (no result: PPC-1+TRAIL kill, SENP7 block, SENP6 inh, SENP8 block-2)
O=C(NCCc1ccc2c(c1)OCCO2)c1cc(S(=O)(=O)N2CCCC2)ccc1Br	none (no result: PPC-1+TRAIL kill, SENP7 block, SENP6 inh, SENP8 block-2)
O=C(NNC(=O)c1sccc1-n1cccc1)Nc1ccc(F)cc1	none
C(=NN1CCCCCC1)c1ccc2ccccc2n1	C8 TRAIL sens 90.2 (no result: PPC-1+TRAIL kill, SENP7 block, SENP6 inh, SENP8 block-2)
OCC1OC(n2cnc3c(NCc4ccccc4O)ncnc32)C(O)C1O (configuration not stated)	C8 TRAIL sens 75.7 (no result: PPC-1+TRAIL kill, SENP7 block, SENP6 inh, SENP8 block-2)
Cc1ccccc1NC(=O)CC1SC(=O)N(c2ccccc2)C1=O (configuration not stated)	SENP8 block-1 55
c1ccc(-c2noc(-c3cccc4ccccc34)n2)cc1	none
NC(=O)CSc1nc(N)c2c3c(sc2n1)CCCCC3	none
COC1=C(N)C(=O)c2nc(-c3nc(C(=O)O)c(C)c(-c4ccc(OC)c(OC)c4O)c3N)ccc2C1=O	SENP7 block 67, SENP6 inh 80, SENP8 block-2 82 (no result: SENP8 block-1, C8 TRAIL sens)
CC(C)OC(=O)c1ccc(NCc2cc(O)ccc2O)cc1	C8 TRAIL sens 73 (no result: PPC-1+TRAIL kill, SENP7 block, SENP6 inh, SENP8 block-2)
Cc1ccc(C(=O)O/N=C(\N)c2ccc(Br)cc2)cc1C	C8 TRAIL sens 86
CCCCC(=Nc1ccc(N)cc1)C1=C(O)C(C(=O)OC)C(C)(C)CC1=O (configuration not stated)	SENP8 block-1 54.1
CCc1c(C)c(C#N)c2nc3ccccc3n2c1-n1nc(C)cc1C	none
CCCCOc1ccc(-c2nnc(-c3ccncc3)o2)cc1	none
Cc1[nH]n(-c2ccccc2)c(=O)c1C(c1ccc(C(=O)O)cc1)c1c(C)[nH]n(-c2ccccc2)c1=O	SENP8 block-1 71
CCCc1nc(SCC(=O)c2ccc3c(c2)NC(=O)CO3)[nH]c(=O)c1CC	none (no result: PPC-1+TRAIL kill, SENP7 block, SENP6 inh, SENP8 block-2)
O=C(COc1ccccc1F)NCC(c1ccco1)N1CCCC1 (configuration not stated)	none
CCOC(=O)c1ccc(NC2=CC(=O)C(=O)c3ccccc32)cc1	SENP8 block-1 82, C8 TRAIL sens 94
COC(=O)C1=C(C(=O)OC)SC(=C2C(=S)C(C)(C)N(C(=O)CC(C)C)c3ccccc32)S1	SENP8 block-1 59
Cc1ccc(-c2cc(-c3ccccc3)nc(N/N=C/c3cccnc3)n2)cc1	none (no result: PPC-1+TRAIL kill)
COC(=O)C(C)(C)ONC(=O)Nc1ccc(C)cc1	none
Cc1cccc(C(=O)O/N=C(\N)c2ccc(Br)cc2)c1	none
COc1ccc(Cl)cc1-c1nc(SCC(=O)NC2CCS(=O)(=O)C2)n[nH]1 (configuration not stated)	none (no result: PPC-1+TRAIL kill)
CCOc1ccc(CCNC(=O)Cn2cccc2C(=O)c2ccccc2C)cc1OCC	none
CCOC(=O)C1CCN(C(=O)c2cc3cc(C)ccc3[nH]2)CC1	none (no result: PPC-1+TRAIL kill)
O=C(O)c1cccnc1C(=O)O	SENP8 block-1 41 (no result: PPC-1+TRAIL kill)
Cc1cccc(-n2nc(C)cc2N)c1	none
CSc1cccc(NC(=O)COC(=O)c2ccccn2)c1	none (no result: PPC-1+TRAIL kill)
COc1cccc(CN(C(=O)c2cccs2)C2CCS(=O)(=O)C2)c1 (configuration not stated)	none (no result: PPC-1+TRAIL kill)
CCc1ccc(CNCc2ccc(F)cc2)cc1	PPC-1+TRAIL kill 66
O=C1C=CC(=O)C(CNc2ccc(C(=O)OCc3ccccc3)cc2)=C1	C8 TRAIL sens 91 (no result: PPC-1+TRAIL kill, SENP7 block, SENP6 inh, SENP8 block-2)
C/C(=N\Nc1nc2ccccc2nc1C)c1ccccc1O	none
C=CCCC(=O)N1C[C@H]2CON(C)[C@H]2C[C@H]1c1cccc(N2CCOCC2)c1	none (no result: PPC-1+TRAIL kill, SENP7 block, SENP6 inh, SENP8 block-2)
COc1ccc(CCNC(=O)CN(c2cccc([N+](=O)[O-])c2)S(C)(=O)=O)cc1OC	none
Cc1ccccc1N=Cc1cccc(O)c1O	none
O=c1cc(-c2ccc(Br)cc2)[nH][nH]1	none
COc1ccc(Cc2noc(=O)[nH]2)cc1	none (no result: PPC-1+TRAIL kill, SENP7 block, SENP6 inh, SENP8 block-2)
Cc1ccc2sc(N(CCCN(C)C)C(=O)c3ccc(S(=O)(=O)N4CCc5ccccc5C4)cc3)nc2c1C	C8 TRAIL sens 76 (no result: PPC-1+TRAIL kill)
CCOC(=O)c1cnc2c(Cl)c(Cl)ccc2c1N1CCN(C)CC1	C8 TRAIL sens 58.7
C[C@H]1CN([C@@H](C)CO)C(=O)Cc2cc(NC(=O)Cc3ccccc3)ccc2O[C@H]1CN(C)C(=O)Nc1cccc2ccccc12	none (no result: PPC-1+TRAIL kill)
COC(=O)c1c(NC(=O)c2ccc(OC(C)C)cc2)sc2c1CC(C)(C)NC2(C)C	C8 TRAIL sens 72
CN(C)/N=C/C=C1\CC/C(=C\c2ccc(F)c(F)c2)C1=O	SENP8 block-1 51.5 (no result: PPC-1+TRAIL kill)
O=C(Nc1ccnn1C1CCN(Cc2cc(Cl)ccc2O)CC1)C1CC1	none (no result: PPC-1+TRAIL kill)

Compound activity (PubChem BioAssay)
